Test results published in ChEMBL document CHEMBL1961873, “Compounds: GSK PKIS; Assays: Nanosyn kinase panel” (2012).

Legend:
[1] = molecular target: T1, Muscle, skeletal receptor tyrosine-protein kinase (Homo sapiens) (UniProt O15146); settings: at 1 µM;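 also: reported value is the mean percent inhibition of MuSK kinase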
T1 sequence (whole entry): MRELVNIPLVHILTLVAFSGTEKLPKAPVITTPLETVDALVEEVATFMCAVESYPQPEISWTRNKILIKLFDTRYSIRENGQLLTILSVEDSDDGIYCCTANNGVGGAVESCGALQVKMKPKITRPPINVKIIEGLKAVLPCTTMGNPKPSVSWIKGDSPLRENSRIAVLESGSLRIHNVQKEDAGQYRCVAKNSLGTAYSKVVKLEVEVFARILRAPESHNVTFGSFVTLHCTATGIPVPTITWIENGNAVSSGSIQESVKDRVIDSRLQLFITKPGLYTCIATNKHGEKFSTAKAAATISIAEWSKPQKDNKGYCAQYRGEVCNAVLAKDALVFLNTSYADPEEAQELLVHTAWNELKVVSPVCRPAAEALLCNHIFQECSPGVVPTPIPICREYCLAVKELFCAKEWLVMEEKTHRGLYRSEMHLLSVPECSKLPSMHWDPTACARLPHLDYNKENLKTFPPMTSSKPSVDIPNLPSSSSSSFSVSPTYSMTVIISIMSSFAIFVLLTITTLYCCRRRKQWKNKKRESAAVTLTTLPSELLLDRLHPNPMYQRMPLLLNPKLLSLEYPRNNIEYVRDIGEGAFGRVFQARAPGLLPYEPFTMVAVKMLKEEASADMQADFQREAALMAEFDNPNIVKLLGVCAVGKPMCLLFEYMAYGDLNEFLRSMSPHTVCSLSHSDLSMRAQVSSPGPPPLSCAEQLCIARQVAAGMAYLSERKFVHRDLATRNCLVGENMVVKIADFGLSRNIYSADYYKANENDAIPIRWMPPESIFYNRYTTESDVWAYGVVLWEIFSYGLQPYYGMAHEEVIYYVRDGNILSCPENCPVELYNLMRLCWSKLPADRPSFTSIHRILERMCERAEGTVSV

[2] = molecular target: Platelet-derived growth factor receptor alpha (Homo sapiens) (UniProt P16234); settings: at 0.1 µM
Platelet-derived growth factor receptor alpha (Homo sapiens), sequence (P16234 whole entry): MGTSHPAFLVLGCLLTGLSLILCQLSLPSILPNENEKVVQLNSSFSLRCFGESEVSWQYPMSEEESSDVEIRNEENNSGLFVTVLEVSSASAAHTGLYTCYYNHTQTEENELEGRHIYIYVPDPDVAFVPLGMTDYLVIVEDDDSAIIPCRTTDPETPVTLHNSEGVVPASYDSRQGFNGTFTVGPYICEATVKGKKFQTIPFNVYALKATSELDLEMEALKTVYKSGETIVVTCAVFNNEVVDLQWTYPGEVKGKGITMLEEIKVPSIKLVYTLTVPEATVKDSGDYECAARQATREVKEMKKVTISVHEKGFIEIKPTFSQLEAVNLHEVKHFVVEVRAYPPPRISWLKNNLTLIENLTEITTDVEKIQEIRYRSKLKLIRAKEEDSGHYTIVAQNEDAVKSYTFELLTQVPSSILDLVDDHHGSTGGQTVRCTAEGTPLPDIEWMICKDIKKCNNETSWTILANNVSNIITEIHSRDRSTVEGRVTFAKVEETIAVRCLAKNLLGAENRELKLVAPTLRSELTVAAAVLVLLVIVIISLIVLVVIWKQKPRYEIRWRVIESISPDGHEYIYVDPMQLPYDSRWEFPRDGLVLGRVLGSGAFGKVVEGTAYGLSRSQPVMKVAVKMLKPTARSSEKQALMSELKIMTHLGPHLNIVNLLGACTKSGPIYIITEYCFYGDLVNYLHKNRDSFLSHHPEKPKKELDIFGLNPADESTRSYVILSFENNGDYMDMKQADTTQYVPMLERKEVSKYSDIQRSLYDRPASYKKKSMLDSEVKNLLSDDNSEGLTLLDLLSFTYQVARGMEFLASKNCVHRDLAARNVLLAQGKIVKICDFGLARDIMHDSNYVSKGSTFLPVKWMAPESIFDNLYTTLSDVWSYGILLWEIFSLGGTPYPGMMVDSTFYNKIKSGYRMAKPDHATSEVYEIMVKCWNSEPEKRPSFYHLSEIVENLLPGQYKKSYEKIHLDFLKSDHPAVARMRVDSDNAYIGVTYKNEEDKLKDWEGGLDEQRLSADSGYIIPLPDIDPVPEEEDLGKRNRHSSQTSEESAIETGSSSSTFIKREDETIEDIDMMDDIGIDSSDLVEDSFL

[3] = molecular target: Platelet-derived growth factor receptor alpha (Homo sapiens) (UniProt P16234); settings: at 1 µM
[4] = test system: Platelet-derived growth factor receptor alpha (Homo sapiens), P16234 [D842V]; settings: at 0.1 µM
[5] = test system: Platelet-derived growth factor receptor alpha (Homo sapiens), P16234 [D842V]; settings: at 1 µM
[6] = test system: Platelet-derived growth factor receptor alpha (Homo sapiens), P16234 [T674I]; settings: at 0.1 µM
[7] = test system: Platelet-derived growth factor receptor alpha (Homo sapiens), P16234 [T674I]; settings: at 1 µM
[8] = test system: Platelet-derived growth factor receptor alpha (Homo sapiens), P16234 [V561D]; settings: at 0.1 µM
Platelet-derived growth factor receptor alpha (Homo sapiens), P16234 [V561D], sequence (P16234 whole entry V561D): as the sequence (P16234 whole entry) above, with V561D counted along it

[9] = test system: Platelet-derived growth factor receptor alpha (Homo sapiens), P16234 [V561D]; settings: at 1 µM
[10] = molecular target: Platelet-derived growth factor receptor beta (Homo sapiens) (UniProt P09619); settings: at 0.1 µM
Platelet-derived growth factor receptor beta (Homo sapiens), sequence (P09619 whole entry): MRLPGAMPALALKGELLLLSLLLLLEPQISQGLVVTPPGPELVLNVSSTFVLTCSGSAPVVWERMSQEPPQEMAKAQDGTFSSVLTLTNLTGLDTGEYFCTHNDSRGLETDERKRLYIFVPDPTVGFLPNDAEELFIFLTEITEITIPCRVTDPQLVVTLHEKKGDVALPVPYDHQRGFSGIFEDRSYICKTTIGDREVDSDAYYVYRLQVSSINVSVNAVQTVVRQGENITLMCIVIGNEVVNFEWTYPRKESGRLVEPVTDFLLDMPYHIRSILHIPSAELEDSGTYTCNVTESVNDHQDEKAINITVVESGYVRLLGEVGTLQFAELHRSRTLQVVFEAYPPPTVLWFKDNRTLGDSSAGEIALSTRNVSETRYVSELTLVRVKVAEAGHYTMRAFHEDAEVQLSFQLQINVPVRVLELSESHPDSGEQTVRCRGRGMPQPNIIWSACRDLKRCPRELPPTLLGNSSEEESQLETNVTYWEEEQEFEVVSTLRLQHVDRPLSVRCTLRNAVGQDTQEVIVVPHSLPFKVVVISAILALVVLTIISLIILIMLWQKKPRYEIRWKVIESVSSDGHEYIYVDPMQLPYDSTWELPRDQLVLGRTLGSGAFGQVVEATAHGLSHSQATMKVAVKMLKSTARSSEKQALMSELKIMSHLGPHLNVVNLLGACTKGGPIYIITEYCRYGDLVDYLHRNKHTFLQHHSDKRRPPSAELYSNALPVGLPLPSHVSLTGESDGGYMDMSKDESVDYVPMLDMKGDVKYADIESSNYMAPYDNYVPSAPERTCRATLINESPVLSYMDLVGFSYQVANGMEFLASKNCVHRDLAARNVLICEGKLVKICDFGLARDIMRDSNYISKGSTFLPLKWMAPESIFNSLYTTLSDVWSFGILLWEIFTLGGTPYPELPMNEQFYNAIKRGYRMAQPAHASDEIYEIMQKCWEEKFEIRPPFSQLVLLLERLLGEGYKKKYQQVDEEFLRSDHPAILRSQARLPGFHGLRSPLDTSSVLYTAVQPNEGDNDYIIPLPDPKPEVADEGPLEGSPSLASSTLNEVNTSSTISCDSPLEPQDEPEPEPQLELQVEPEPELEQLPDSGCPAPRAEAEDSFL

[11] = molecular target: Platelet-derived growth factor receptor beta (Homo sapiens) (UniProt P09619); settings: at 1 µM
[12] = molecular target: Tyrosine-protein kinase FRK (Homo sapiens) (UniProt P42685); settings: at 0.1 µM
Tyrosine-protein kinase FRK (Homo sapiens), sequence (P42685 whole entry): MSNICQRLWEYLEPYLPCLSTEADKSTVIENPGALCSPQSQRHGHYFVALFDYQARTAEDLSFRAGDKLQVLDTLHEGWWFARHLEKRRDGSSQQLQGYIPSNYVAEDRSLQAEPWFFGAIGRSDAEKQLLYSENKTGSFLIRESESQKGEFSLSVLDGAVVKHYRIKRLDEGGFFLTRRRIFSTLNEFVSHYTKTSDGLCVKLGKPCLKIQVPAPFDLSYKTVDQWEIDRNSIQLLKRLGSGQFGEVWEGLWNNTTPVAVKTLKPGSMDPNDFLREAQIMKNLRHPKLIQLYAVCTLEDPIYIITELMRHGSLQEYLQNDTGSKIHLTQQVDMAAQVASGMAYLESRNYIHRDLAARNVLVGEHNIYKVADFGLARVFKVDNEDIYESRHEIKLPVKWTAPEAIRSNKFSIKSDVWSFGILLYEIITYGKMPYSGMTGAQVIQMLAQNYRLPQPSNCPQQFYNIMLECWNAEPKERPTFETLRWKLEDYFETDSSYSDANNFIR

[13] = molecular target: Tyrosine-protein kinase FRK (Homo sapiens) (UniProt P42685); settings: at 1 µM
[14] = molecular target: Protein-tyrosine kinase 2-beta (Homo sapiens) (UniProt Q14289); settings: at 0.1 µM
[15] = molecular target: Protein-tyrosine kinase 2-beta (Homo sapiens) (UniProt Q14289); settings: at 1 µM
[16] = molecular target: Proto-oncogene tyrosine-protein kinase receptor Ret (Homo sapiens) (UniProt P07949); settings: at 0.1 µM
[17] = molecular target: Proto-oncogene tyrosine-protein kinase receptor Ret (Homo sapiens) (UniProt P07949); settings: at 1 µM
[18] = test system: Proto-oncogene tyrosine-protein kinase receptor Ret (Homo sapiens), P07949 [V804L]; settings: at 0.1 µM
[19] = test system: Proto-oncogene tyrosine-protein kinase receptor Ret (Homo sapiens), P07949 [V804L]; settings: at 1 µM
[20] = test system: Proto-oncogene tyrosine-protein kinase receptor Ret (Homo sapiens), P07949 [Y791F]; settings: at 0.1 µM
Proto-oncogene tyrosine-protein kinase receptor Ret (Homo sapiens), P07949 [Y791F], sequence (P07949 whole entry Y791F): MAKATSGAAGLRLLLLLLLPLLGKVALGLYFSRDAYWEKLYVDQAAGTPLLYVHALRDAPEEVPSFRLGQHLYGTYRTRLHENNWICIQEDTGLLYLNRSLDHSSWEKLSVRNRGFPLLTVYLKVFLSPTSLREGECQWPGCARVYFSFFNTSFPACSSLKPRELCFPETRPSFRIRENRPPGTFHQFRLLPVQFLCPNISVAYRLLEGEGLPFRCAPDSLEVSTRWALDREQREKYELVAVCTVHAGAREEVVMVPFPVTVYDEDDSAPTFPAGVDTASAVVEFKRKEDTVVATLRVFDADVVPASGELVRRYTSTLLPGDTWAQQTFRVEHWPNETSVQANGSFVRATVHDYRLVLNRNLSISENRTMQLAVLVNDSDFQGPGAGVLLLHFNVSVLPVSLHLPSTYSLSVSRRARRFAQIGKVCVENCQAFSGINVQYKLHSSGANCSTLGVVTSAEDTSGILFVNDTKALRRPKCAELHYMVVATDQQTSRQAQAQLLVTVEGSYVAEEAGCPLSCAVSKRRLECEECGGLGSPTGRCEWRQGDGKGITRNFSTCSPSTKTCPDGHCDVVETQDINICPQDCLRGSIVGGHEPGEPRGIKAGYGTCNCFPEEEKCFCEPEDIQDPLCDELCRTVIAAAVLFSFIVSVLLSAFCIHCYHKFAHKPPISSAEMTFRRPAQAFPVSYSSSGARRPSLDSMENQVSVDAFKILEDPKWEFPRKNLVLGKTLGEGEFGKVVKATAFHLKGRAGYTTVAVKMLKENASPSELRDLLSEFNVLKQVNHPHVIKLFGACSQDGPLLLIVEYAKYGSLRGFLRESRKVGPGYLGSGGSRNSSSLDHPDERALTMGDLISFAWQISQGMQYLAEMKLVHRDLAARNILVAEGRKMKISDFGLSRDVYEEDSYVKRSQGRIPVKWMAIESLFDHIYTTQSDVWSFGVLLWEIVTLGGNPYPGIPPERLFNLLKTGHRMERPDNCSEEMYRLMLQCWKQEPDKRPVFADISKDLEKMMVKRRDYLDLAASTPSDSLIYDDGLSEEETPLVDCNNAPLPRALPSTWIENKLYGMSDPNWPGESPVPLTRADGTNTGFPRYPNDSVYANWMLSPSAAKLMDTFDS

Row | SMILES | inhibition [1] [%] | inhibition [2] [%] | inhibition [3] [%] | inhibition [4] [%] | inhibition [5] [%] | inhibition [6] [%] | inhibition [7] [%] | inhibition [8] [%] | inhibition [9] [%] | inhibition [10] [%] | inhibition [11] [%] | inhibition [12] [%] | inhibition [13] [%] | inhibition [14] [%] | inhibition [15] [%] | inhibition [16] [%] | inhibition [17] [%] | inhibition [18] [%] | inhibition [19] [%] | inhibition [20] [%]
1 | COc1ccc2ncnc(Nc3ccc(OCc4ccccc4)cc3)c2c1 | 1.74 | 4.33 | 12.2 | 0.76 | 1.54 | 2.64 | 4.95 | 1.76 | 4.16 | 0.54 | 7.02 | 0.42 | 0.42 | -1.91 | 5.66 | 3.22 | 5.23 | 0.54 | 7.26 | 4.16
2 | Cc1cc(Cl)cc2c1NC(=O)C2=NNc1ccc(S(N)(=O)=O)cc1 | 0.5 | 5.26 | 20.5 | 4.17 | 9.86 | 6.4 | 9.82 | 9.46 | 25.8 | 2.83 | 6.52 | 1.54 | 3.32 |  |  | 2.45 | -0.28 | 3.83 | 7.51 | -0.41
3 | CCS(=O)(=O)c1ccc(OC)c(Nc2ncc(-c3cccc(OC)c3)o2)c1 |  | 23.5 | 58.4 | 10.9 | 55.3 | 4.09 | 10.2 | 19.6 | 68.7 | 43.7 | 74.8 | 4.05 | 26.9 | 6.52 | 10.9 | 21.9 | 68.5 | 7.11 | 44.1 | 22.6
4 | CCn1c(-c2nonc2N)nc2c(C#CC(C)(C)O)nc(OCCNC)cc21 | 3.32 | 3.73 | 16.3 | 5.07 | 17.5 | 2.61 | 14.2 | 3.69 | 11.1 | 3.31 | 24.2 | 3.46 | 3.09 | 8.7 | 10.6 | 8.91 | 23.6 | 2.4 | 4.07 | 7.43
5 | CN(C)c1cc2c(Nc3ccc4c(cnn4Cc4ccccc4)c3)ncnc2cn1 | 1.56 | 0 | 8.21 | 0.65 | 4.51 | 3.93 | 8.69 | 0.81 | 6.19 | -1 | 7.75 | 1.92 | 2.5 | 4.48 | 5.1 | 1.87 | 13.6 | 3.56 | 0.35 | 5.78
6 | NC(=O)c1sc(-n2cnc3ccccc32)cc1OCc1ccccc1Br | 7.28 | 6.48 | 15.4 | 4.15 | 6.85 | 2.52 | 5.25 | 5.2 | 9.55 | 4.3 | 14.4 | 2.57 | 3.29 | 7.34 | 6.52 | 9.37 | 12.7 | 3.43 | 5.79 | 5.9
7 | NS(=O)(=O)c1cccc(-c2cc3ccncc3cc2OCc2ccccc2)c1 | 4.58 | 13.6 | 17.2 | 2.28 | 4.36 | 14.8 | 6.72 | 2.61 | 9.52 | 7.66 | 11.8 | 3.66 | 1.68 |  |  | 6.15 | 14.3 | 6.02 | 14.3 | 12.6
8 | CC(C)c1ccc(Nc2nccc(-c3cnn4ncccc34)n2)cc1 | 8.57 | 13 | 43.5 | 6.98 | 43 | 12.4 | 63.6 | 18.9 | 55.2 | 9.63 | 40.8 | 0.49 | 1.12 | 12 | 45.8 | 6.8 | 14.4 | 4.06 | 10.1 | 5.09
9 | CN(C)CCCn1c(-c2nonc2N)nc2cnccc21 | 4.01 | 6.93 | 8.22 | 2.47 | 3.67 | 4.13 | 7.54 | 1.59 | 4.37 | 5.05 | 11.6 | 2.2 | 1.55 | 9.44 | 4.55 | 7.25 | 8.04 | 1.93 | 2.02 | 2.47
10 | NS(=O)(=O)c1cccc(Nc2cc(-c3ccc(F)cc3)n[nH]2)c1 | 13.7 | 12.7 | 36.1 | 3.21 | 16.6 | 9.3 | 43 | 29.1 | 50.8 | 12.7 | 38 | 1.05 | 2.07 | 7.64 | 12.6 | 4.74 | 17.9 | 5.42 | 25.3 | 3.26
11 | COc1cc(Nc2nccc(-c3cnn4ncccc34)n2)cc(OC)c1 | 42.5 | 19.5 | 61.9 | 12.6 | 60.8 | 29 | 91.9 | 37.5 | 75.2 | 40.2 | 84.5 | 1.76 | 5.05 | 38.9 | 95.9 | 9.58 | 25.4 | 6.17 | 33.5 | 4.62
12 | CS(=O)(=O)CCNCc1nc(-c2ccc3ncnc(Nc4ccc(OCc5cccc(C(F)(F)F)c5)cc4)c3c2)cs1 | 5.88 | 5.06 | 13.7 | -0.28 | 1.79 | 5.99 | 15.7 | 4.8 | 20.4 | 6.68 | 10.1 | 1.71 | 0.38 | -1.25 | 2.41 | 5.26 | 4.11 | 2.89 | 5.13 | 7.97
13 | COc1cccc(-n2ncc3c(N/N=C/c4ccc(C)cc4)ncnc32)c1 | 13 | 8.78 | 23.2 | 6.24 | 24.4 | 4.6 | 17.1 | 7.1 | 25.9 | 7.34 | 21.1 | 2.86 | 5.6 | 4.06 | 15.8 | 3 | 11.5 | 3.72 | 10.2 | 4.38
14 | Nc1ccc(C#Cc2cncnc2Nc2ccc(OCc3cccc(F)c3)c(Cl)c2)cc1 | -0.75 | 3.02 | 5.52 | 2.77 | 2.86 | 3.22 | 5.56 | 1.6 | 3.26 | 3.04 | 3.64 | 0.8 | 1.06 | -4.77 | 0.23 | 6.12 | 7.18 | 9.98 | 3.18 | 2.75
